HT1080NT lethal – kills 2HG-producing HT-1080-NT fibrosarcoma cells; 360,000 tested, 1.6% active; HT-1080-NT fibrosarcoma viability, CellTiter-Glo ATP luminescence, 48 h; Potency, µM (titrated, usually from 46.1 µM), most hits filed as cytotoxic;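 also: NT is the 2HG producing partner of a matched IDH1 knockdown line; nearly all actives have a fitted effect of over 55% in size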
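Compounds were tested in concentration-response format on HT-1080-NT cells for 48 hours at 37 degrees C. Cell viability came from CellTiter-Glo luminescence; curves were classified by r2, response magnitude and activity.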
SW480 rereplic – inducers of DNA re-replication in SW480 colon cancer cells | SW480 DNA re-replication, Hoechst DNA content imaging, 48 h | 340,000 tested, 1.8% active | Potency, µM (top dose mostly 46.1 µM), most hits filed as activators; also: nearly all actives have a fitted effect of over 55% in size
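DNA re-replication was detected as more nuclei of elevated Hoechst intensity after 48 hr exposure to compound (23 nL pinned per well of 250 cells).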
MCF10A rereplic – inducers of DNA re-replication in MCF 10A breast cells; Potency, µM (series often up to 46.1 µM), hits mostly activators; 350,000 tested, 2.9% active; MCF 10A DNA re-replication, Hoechst nuclear intensity, 48 h; also: nearly all actives have a fitted effect of over 50% in size
HT1080 IDH1KD tx – HT-1080 IDH1 knockdown cell toxicity (counter line); HT-1080 IDH1 knockdown viability, ATP luminescence, 48 h; Potency, µM (titrated, usually from 46.1 µM), usual class: cytotoxic; 360,000 tested, 2% active; AID 686971
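Luminescent ATP read-out (CellTiter-Glo, 10 min at room temperature) after 48 h compound exposure at 37 °C gave viability of IDH1-knockdown HT-1080 cells. Activity was normalised to DMSO and cell-free wells, then fitted as concentration-response curves.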
KB-V1 cytotox – KB-V1 MDR subline cytotoxicity | KB-V1 MDR cells viability, CellTiter-Glo, 72 h | Potency, µM (series often up to 46.1 µM), actives largely listed as cytotoxic | 400,000 tested, 3.4% active | AID 1347076; also: nearly all actives have a fitted effect of over 60% in size
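Drug-selected KB-V1 cells, grown in DMEM lacking phenol red with 10% FBS, receive compound titrations; after three days at 37 degrees C, surviving cell ATP is quantified by CellTiter-Glo luminescence and responses normalized and curve-fitted.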
KB-3-1 cytotox – kills parental KB-3-1 adenocarcinoma cells; KB-3-1 viability, CellTiter-Glo ATP luminescence, 72 h; Potency, µM (series often up to 46.1 µM), most hits filed as cytotoxic; 400,000 tested, 1.4% active; also: nearly all actives have a fitted effect of over 60% in size
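Here the drug-naive KB-3-1 line serves as comparator for MDR sub-line selectivity; cells received compound titrations, 72 h at 37 °C, then CellTiter-Glo readout.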
A number is an active result; i = inactive; ? = inconclusive; nt = no result given; [ ] = remark or other dose. Shown are actives, neighbours in structure and some others; about 8% of the full set was active somewhere. Calls follow the shape of the dose curve; as a rule, active = well fitted curve in the direction sought with a large enough effect; inconclusive = small, poorly fitted or top-dose-only effect, or another doubt; inactive = no such curve, though single readings can be large; an effect the other way counts as inactive or inconclusive.

SMILES	HT1080NT lethal	SW480 rereplic	MCF10A rereplic	HT1080 IDH1KD tx	KB-V1 cytotox	KB-3-1 cytotox
CN(C)CC(CCC(CN(C)C)C(O)(c1ccccc1)c1ccccc1)C(O)(c1ccccc1)c1ccccc1 (stereo not given)	i	?	21µM	?	?	?
COc1cc(/C=N/NC(=O)COc2c(C)cc([N+](=O)[O-])cc2C)ccc1OC(=O)c1ccccc1	?	?	i	18µM	i	i
O=C(CSc1nnc2scc(-c3ccccc3)n12)N1CCCc2ccccc21	i	i	i	i	i	i
c1ccc(COc2ncnc3c2ncn3CCCNCC(c2ccccc2)c2ccccc2)cc1	16µM	nt	nt	?	?	?
COCC(C)N=C1NN=C(c2ccc(NC(C)=O)cc2)CS1 (stereo not given)	i	?	5.8µM	i	i	i
O=C(N/N=C\c1cc(Br)ccc1O)c1ccc(S(=O)(=O)N2CCCCC2)cc1	?	i	i	2.1µM	i	i
Cc1ccc(C(=O)N2CCN(Cc3ccc4c(c3)OCO4)CC2)c(Cl)c1	i	i	i	16.4µM	i	?
COc1cc(/C=N/NC(=O)c2cc(O)cc(O)c2)ccc1OC(=O)c1ccccc1	i	i	i	i	i	i
O=C(NN=Cc1ccc(F)cc1)C1CC1	i	i	i	i	i	i
Cc1cc(S(=O)(=O)Nc2ccc(C(=O)NCC(C)(C)N3CCOCC3)cc2)ccc1F	i	i	i	i	i	i
O=C(NCCSCc1ccccc1)c1ccccc1	i	i	i	i	i	i
Cc1cc(/C=C(/C#N)C(=O)O)c(C)n1CCC(C)C	i	i	?	i	i	i
CCOc1ccccc1C1C2=C(COC2=O)Nc2cc3c(cc21)OCO3 (stereo not given)	1.2µM	0.92µM	?	0.65µM	3.7µM	1.2µM
Cc1ccc(-n2ncc3c(=O)n(CC(=O)N4CCN(c5ccccc5)CC4)cnc32)cc1	i	i	i	i	?	i
Cc1cccn2c(=O)c(C(=O)N3CCN(c4ccc(Cl)cc4)CC3)cnc12	nt	nt	nt	nt	i	i
COc1ccccc1NC(=S)NC1CCCCC1	i	i	i	i	i	i
CCCCNC(=O)c1nc(-c2cc3ccccc3[nH]2)oc1-c1ccccc1	i	nt	nt	i	8.2µM	i
COc1ccc2nc(-c3ccc(N)cc3)[nH]c2c1	i	i[9.22 µM]	i	i	i	i
Brc1cc2c(cc1Br)OCCOCCOCCOCCO2	i	i	?	i	i	i
CCOC(=O)c1cc([N+](=O)[O-])c([N+](=O)[O-])cc1NC(C)=O	7.3µM	?	10µM	?	i	?
CC1=CC(C)(C)Nc2ccc(OC(=O)c3cccnc3)cc21	?	3.7µM	2.6µM	?	?	?
COc1ccc(/C=N/N2C(=N)SCC2=O)cc1	i	i	i	i	2.6µM	7.3µM
Cc1cc(=O)n2[nH]c(N)c(N=Nc3ccccc3F)c2n1	?	i	?	?	?	21µM
CCn1c(SCC(=O)NC2CCCCC2C)nnc1-c1ccc(OC)cc1 (stereo not given)	i	i	i	i	2.6µM	i
CN(C(=O)COC(=O)c1ccc(Br)c(S(=O)(=O)N2CCOCC2)c1)C1CCCCC1	i	i	i	i	i	i
SMILES	HT1080NT lethal	SW480 rereplic	MCF10A rereplic	HT1080 IDH1KD tx	KB-V1 cytotox	KB-3-1 cytotox
CC(C)CN(C(=O)CSc1n[nH]c(-c2cccs2)n1)C1CCS(=O)(=O)C1 (stereo not given)	i	i	i	i	i	i
CCOc1ccc(OCc2ccc(C(=O)N3N=C(C(F)F)CC3(O)C(F)F)o2)cc1 (stereo not given)	?	i	i	?	16.4µM	i
COc1ccc(C(=O)NNc2ccccc2)cc1	?	i	i	i	i	i
COc1ccc(-c2cc(-c3ccc(OC)cc3)c(C#N)c(SC)n2)cc1	i	i	20.6µM	i	i	i
O=C(Cn1cnc([N+](=O)[O-])n1)N/N=C/c1cccc2ccccc12	i	i	i	i	i	i
CC(C)(C)OC(=O)N(Cc1ccccc1)Cc1cccc(OCc2cccc(NC(=O)c3ccccc3)c2)c1	i	i	0.291µM	i	i	i

Screening results as filed in PubChem.
